Several values for one entry are separate records, joined by “and”; a condition that tells them apart may be missing. Equal entries are not always repeated. Results filed as inconclusive are left out. Where a call stands in place of a potency, no number is given. More than one record can exist for a structure, and the calls need not agree. Activity calls are given as the source filed them. The call rests on the fitted dose curve; in most records, active means well fitted cell-killing curve with a large enough effect in the repeat runs; inconclusive means weak or mixed curves, or effect the other way; inactive means flat fitted curve, though single readings scatter.
Test: qHTS RealTime-Glo MT Cell Viability Assay in HEK293 cells - 24 hour (AID 1224886); further: nearly all actives have a fitted effect of over 50% in size
Settings: RealTime-Glo luminescence; series mostly up to 76.8 µM
Description: National Center for Advancing Translational Sciences [NCATS]
NIH Chemical Genomics Center [NCGC]
U.S. Environmental Protection Agency [EPA]
National Institutes of Environmental Health Sciences [NIEHS]
National Toxicology Program [NTP]
U.S. Food and Drug Administration [FDA]
Measure of cell viability is critical in the cell-base assay. Analysis of cell viability is necessary for the characterization of cell responses to cytotoxic drugs and environmental stress. A RealTime-Glo MT Cell Viability Assay to monitor cell viability in real time of continues cell culture during 40 hours of compound treatment was used to screen Tox21 10K library compounds in Hek293 cells. The RealTime-Glo MT Cell Viability Assay is a nonlytic, homogeneous, bioluminescent method to measure cell viability in real time using a simple, plate-based method. The assay involves adding NanoLuc luciferase and a cell-permeant prosubstrate to cells in culture. Viable cells reduce the proprietary prosubstrate to generate a substrate for NanoLuc luciferase. This substrate diffuses from cells into the surrounding culture medium, where it is rapidly used by the NanoLuc Enzyme to produce a luminescent signal. The signal correlates with the number of viable cells, making the assay well suited for cytotoxicity studies.
Tox21 Assay Protocol Summary:
The mixture of Hek293 cell suspension and reagents were dispensed at 600cells/6 ul/well in 1536-well tissue culture treated black solid bottom plates using a Multidrop dispenser. After the assay plates were incubated at a 37 C/5% CO2 incubator for 5 hours, 23 nL of compounds dissolved in DMSO, positive and negative controls was transferred to the assay plate by a pintool work station. The plates were incubated at 37 C for 40 hours. The luminescence intensity were measured at 0h, 8h, 16h, 24h, 32h and 40h time points using ViewLux plate reader during compound treatment.
In the case of `COCN(COC)c1nc(N(COC)COC)nc(N(COC)COC)n1`, the Potency is reported as “inactive”. In the case of `COc1ccccc1[N+](=O)[O-]`, the Potency is reported as “inactive”. In the case of `CC(C)c1ccc(C(C)C)cc1`, the Potency is reported as “inactive”. For `N[C@@H](Cc1cc(I)c(Oc2ccc(O)c(I)c2)c(I)c1)C(=O)O`, the Potency was “inactive”. In the case of `CC(=O)C(C)C`, the Potency is reported as “inactive”. For `OC[C@H]1O[C@@H](Oc2ccc(O)cc2)[C@H](O)[C@@H](O)[C@@H]1O`, the Potency was “inactive”. In the case of `OB(O)O`, the Potency is reported as “inactive”. For `CCn1cc(C(=O)O)c(=O)c2cc3c(cc21)OCO3`, the Potency was “inactive”. With `COc1ccc(N)c(OC)c1` the Potency was “inactive”. In the case of `C=C(CC(=O)O)C(=O)O`, the Potency is reported as “inactive”. In the case of `CCCCCCCCC(=O)O`, the Potency is reported as “inactive”. For `CC(=O)OC(C)(C)C1CC=C(C)CC1` (stereo not given), the Potency was “inactive”. In the case of `O=Cc1ccc(CO)o1`, the Potency is reported as “inactive”. For `CCc1cccc(CC)c1N`, the Potency was “inactive”. For `C1CCCNCC1`, the Potency was “inactive”. With `CN1Cc2c(N)cccc2C(c2ccccc2)C1` (stereo not given) the Potency was “inactive”. In the case of `O=C1OC(=O)c2c(Cl)c(Cl)c(Cl)c(Cl)c21`, the Potency is reported as “inactive”. With `OCC(CO)(CO)CO` the Potency was “inactive”. For `Brc1ccc(Oc2ccc(Br)cc2)cc1`, the Potency was “inactive”. In the case of `CCCCCNCCCCC`, the Potency is reported as “inactive”. For `CC(=O)CC(=O)N(C)C`, the Potency was “inactive”. For `CCCCCCC(=O)O`, the Potency was “inactive”. With `OCC(O)CS` (stereo not given) the Potency was “inactive”. With `CS(=O)(=O)c1ccc(Cl)cc1` the Potency was “inactive”. For `O=C(O)C1=NN(c2ccc(S(=O)(=O)O)cc2)C(=O)C1`, the Potency was “inactive”. In the case of `CN=C(NC#N)NCCSCc1nc[nH]c1C`, the Potency is reported as “inactive”. For `NC1CCCCC1N` (stereo not given), the Potency was “inactive”. For `N#CCC(=O)O`, the Potency was “inactive”. For `OCc1ccc(Cl)cc1Cl`, the Potency was “inactive”. With `COc1cc(NC(=O)CC(C)=O)c(OC)cc1Cl` the Potency was “inactive and 21.9 µM (active)”. In the case of `CCOC(=O)c1ccc(O)cc1`, the Potency is reported as “inactive”. For `OCCOCCOCCOCCOCCO`, the Potency was “inactive”. For `COc1c(Cl)ccc(Cl)c1C(=O)O`, the Potency was “inactive”. With `COc1ccc([C@@H]2CC(=O)c3c(O)cc(O[C@@H]4O[C@H](CO[C@@H]5O[C@@H](C)[C@H](O)[C@@H](O)[C@H]5O)[C@@H](O)[C@H](O)[C@H]4O)cc3O2)cc1OC` the Potency was “inactive”. With `CC(=O)Nc1ccc(CC(=O)O)cc1` the Potency was “inactive”. For `C=CC(=O)NCOCCCC`, the Potency was “inactive”. With `O=C1C(N(CO)C(=O)NCO)N(CO)C(=O)N1CO` (stereo not given) the Potency was “inactive”. With `COC(=O)/C=C\C(=O)OC` the Potency was “inactive”. For `CCOC(=O)CC(=O)OCC`, the Potency was “inactive”. In the case of `Nc1nc(N)c2nc(-c3ccccc3)c(N)nc2n1`, the Potency is reported as “inactive”.
Potency means the concentration at half of the fitted maximal effect.
